Experimental data: the supplement of paper PMC8728848
The sample as a whole holds a higher share of the strongest signals than the screen did.

Experiments:
Assay in all cases: glycan array binding signal (z-score within array); higher = stronger binding
Settings in all cases: glycan notation: IUPAC condensed, linker removed
[1] = molecular target: Fuc(a1-2)Gal(b1-3)GalNAc(a1-3)[Fuc(a1-2)]Gal(b1-4)Glc
In short: (§1)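 The Consortium for Functional Glycomics database supplied 3228 glycan arrays, of which those lacking an available protein sequence were dropped. The binding signal, a within-array Z-score, was averaged across arrays of the same protein sequence and across linkers. Negative scores can be read as non-binding.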

[2] = molecular target: Fuc(a1-2)Gal(b1-4)[Fuc(a1-3)]GlcNAc(b1-3)Gal(b1-4)[Fuc(a1-3)]GlcNAc
In short: as §1

[3] = molecular target: Fuc(a1-2)Gal(b1-4)[Fuc(a1-3)]GlcNAc(b1-3)[Neu5Ac(a2-6)Gal(b1-4)GlcNAc(b1-6)]Gal(b1-4)Glc
In short: as §1

[4] = molecular target: Fuc(a1-2)[Gal(a1-3)]Gal(b1-4)GlcNAc(b1-6)GalNAc
In short: as §1

[5] = molecular target: Fuc(a1-2)[GalNAc(a1-3)]Gal(b1-3)GalNAc(a1-3)[Fuc(a1-2)]Gal(b1-4)GlcNAc
In short: as §1

[6] = molecular target: Fuc(a1-2)[GalNAc(a1-3)]Gal(b1-4)[Fuc(a1-3)]GlcNAc(b1-3)GalNAc
In short: as §1

[7] = molecular target: Fuc(a1-3)[Gal(b1-4)]GlcNAc(b1-2)Man(a1-3)[Fuc(a1-3)[Gal(b1-4)]GlcNAc(b1-2)Man(a1-6)]Man(b1-4)GlcNAc(b1-4)[Fuc(a1-6)]GlcNAc
In short: as §1

Gal(a1-3)GalNAc = molecular target: Gal(a1-3)GalNAc
In short: as §1

[8] = molecular target: Gal(a1-3)[Gal(a1-4)]Gal(b1-4)GlcNAc
In short: as §1

Gal(a1-4)Gal(b1-4)Glc = molecular target: Gal(a1-4)Gal(b1-4)Glc
In short: as §1

[9] = molecular target: Gal(b1-3)GalNAc(b1-4)Gal(b1-4)Glc
In short: as §1

[10] = molecular target: Gal(b1-3)GlcNAc(a1-3)Gal(b1-4)GlcNAc
In short: as §1

Gal(b1-4)Gal = molecular target: Gal(b1-4)Gal
In short: as §1

[11] = molecular target: Gal(b1-4)GalNAc(a1-3)[Fuc(a1-2)]Gal(b1-4)GlcNAc
In short: as §1

[12] = molecular target: Gal(b1-4)GlcNAc(b1-3)Gal(b1-4)GlcNAc(b1-3)Gal(b1-4)GlcNAc(b1-2)Man(a1-3)[Gal(b1-4)GlcNAc(b1-3)Gal(b1-4)GlcNAc(b1-3)Gal(b1-4)GlcNAc(b1-2)Man(a1-6)]Man(b1-4)GlcNAc(b1-4)[Fuc(a1-6)]GlcNAc
In short: as §1

Gal(b1-6)Gal = molecular target: Gal(b1-6)Gal
In short: as §1

Gal3S6S(b1-4)GlcNAc6S = molecular target: Gal3S6S(b1-4)GlcNAc6S
In short: as §1

Gal6S(b1-4)Glc = molecular target: Gal6S(b1-4)Glc
In short: as §1

[13] = molecular target: GalNAc(b1-3)Gal(a1-4)Gal(b1-4)GlcNAc
In short: as §1

GalNAc(b1-4)GlcNAc = molecular target: GalNAc(b1-4)GlcNAc
In short: as §1

GalNAc4S6S(b1-4)GlcNAc = molecular target: GalNAc4S6S(b1-4)GlcNAc
In short: as §1

GalNAc6S(b1-4)GlcNAc = molecular target: GalNAc6S(b1-4)GlcNAc
In short: as §1

GlcA(b1-3)Gal = molecular target: GlcA(b1-3)Gal
In short: as §1

[14] = molecular target: GlcNAc(a1-4)Gal(b1-3)GlcNAc
In short: as §1

[15] = molecular target: GlcNAc(a1-4)Gal(b1-4)GlcNAc(b1-3)Gal(b1-4)Glc
In short: as §1

[16] = molecular target: GlcNAc(b1-2)Gal(b1-3)GalNAc
In short: as §1

[17] = molecular target: GlcNAc(b1-2)[GlcNAc(b1-4)]Man(a1-3)[GlcNAc(b1-4)][GlcNAc(b1-2)Man(a1-6)]Man(b1-4)GlcNAc(b1-4)GlcNAc
In short: as §1

[18] = molecular target: GlcNAc(b1-3)Gal(b1-4)GlcNAc(b1-2)[GlcNAc(b1-3)Gal(b1-4)GlcNAc(b1-6)]Man(a1-6)[GlcNAc(b1-3)Gal(b1-4)GlcNAc(b1-2)Man(a1-3)]Man(b1-4)GlcNAc(b1-4)GlcNAc
In short: as §1

[19] = molecular target: GlcNAc(b1-3)Gal(b1-4)GlcNAc(b1-3)Gal(b1-4)GlcNAc(b1-2)[GlcNAc(b1-3)Gal(b1-4)GlcNAc(b1-3)Gal(b1-4)GlcNAc(b1-6)]Man(a1-6)[GlcNAc(b1-3)Gal(b1-4)GlcNAc(b1-3)Gal(b1-4)GlcNAc(b1-2)Man(a1-3)]Man(b1-4)GlcNAc(b1-4)[Fuc(a1-6)]GlcNAc
In short: as §1

[20] = molecular target: GlcNAc(b1-3)Gal(b1-4)GlcNAc(b1-3)Gal(b1-4)GlcNAc(b1-3)Gal(b1-4)GlcNAc(b1-3)Gal(b1-4)GlcNAc(b1-2)[GlcNAc(b1-3)Gal(b1-4)GlcNAc(b1-3)Gal(b1-4)GlcNAc(b1-3)Gal(b1-4)GlcNAc(b1-3)Gal(b1-4)GlcNAc(b1-6)]Man(a1-6)[GlcNAc(b1-3)Gal(b1-4)GlcNAc(b1-3)Gal(b1-4)GlcNAc(b1-3)Gal(b1-4)GlcNAc(b1-3)Gal(b1-4)GlcNAc(b1-2)Man(a1-3)]Man(b1-4)GlcNAc(b1-4)[Fuc(a1-6)]GlcNAc
In short: as §1

[21] = molecular target: GlcNAc(b1-6)Gal(b1-4)GlcNAc
In short: as §1

[22] = molecular target: Kdn(a2-3)Gal(b1-4)[Fuc(a1-3)]GlcNAc
In short: as §1

Kdn(a2-6)Gal(b1-4)GlcNAc = molecular target: Kdn(a2-6)Gal(b1-4)GlcNAc
In short: as §1

[23] = molecular target: Man(a1-2)Man(a1-3)[Man(a1-6)]Man(a1-6)[Man(a1-2)Man(a1-3)]Man(b1-4)GlcNAc(b1-4)GlcNAc
In short: as §1

[24] = molecular target: Man(a1-2)Man(a1-6)[Man(a1-3)]Man(a1-6)[Man(a1-2)Man(a1-2)Man(a1-3)]Man(b1-4)GlcNAc(b1-4)GlcNAc
In short: as §1

Man(a1-6)Man = molecular target: Man(a1-6)Man
In short: as §1

[25] = molecular target: Neu5Ac(a2-3)Gal(b1-3)GalNAc
In short: as §1

[26] = molecular target: Neu5Ac(a2-3)Gal(b1-4)GlcNAc(b1-3)Gal(b1-4)GlcNAc(b1-3)Gal(b1-4)GlcNAc(b1-2)Man(a1-3)[Neu5Ac(a2-3)Gal(b1-4)GlcNAc(b1-3)Gal(b1-4)GlcNAc(b1-3)Gal(b1-4)GlcNAc(b1-2)Man(a1-6)]GalNAc
In short: as §1

[27] = molecular target: Neu5Ac(a2-3)Gal(b1-4)GlcNAc(b1-6)[Gal(b1-3)]GalNAc
In short: as §1

[28] = molecular target: Neu5Ac(a2-3)Gal(b1-4)GlcNAc(b1-6)[Neu5Ac(a2-3)Gal(b1-3)]GalNAc
In short: as §1

Neu5Ac(a2-6)Gal = molecular target: Neu5Ac(a2-6)Gal
In short: as §1

[29] = molecular target: Neu5Ac(a2-6)Gal(b1-4)GlcNAc(b1-2)Man(a1-3)[Gal(b1-4)GlcNAc(b1-2)Man(a1-6)]Man(b1-4)GlcNAc(b1-4)GlcNAc
In short: as §1

[30] = molecular target: Neu5Ac(a2-6)Gal(b1-4)GlcNAc(b1-2)Man(a1-6)[Gal(b1-4)GlcNAc(b1-2)Man(a1-3)]Man(b1-4)GlcNAc(b1-4)GlcNAc
In short: as §1

[31] = molecular target: Neu5Ac(a2-6)Gal(b1-4)GlcNAc(b1-3)GalNAc
In short: as §1

[32] = molecular target: Neu5Gc(a2-3)Gal(b1-4)[Fuc(a1-3)]GlcNAc
In short: as §1

B1: AT5G17240(42) (Arabidopsis thaliana), Q6NQJ8 (protein)
chain: MDLEHQTMETFLRWAAEIGISDSIDSSRFRDSCLGHSLSVSDFPDAGGRGLGAARELKKGELVLKVPRKALMTTESIIAKDLKLSDAVNLHNSLSSTQILSVCLLYEMSKEKKSFWYPYLFHIPRDYDLLATFGNFEKQALQVEDAVWATEKATAKCQSEWKEAGSLMKELELKPKFRSFQAWLWASATISSRTLHVPWDSAGCLCPVGDLFNYDAPGDYSNTPQGPESANNVEEAGLVVETHSERLTDGGFEEDVNAYCLYARRNYQLGEQVLLCYGTYTNLELLEHYGFMLEENSNDKVFIPLETSLFSLASSWPKDSLYIHQDGKLSFALISTLRLWLIPQSQRDKSVMRLVYAGSQISVKNEILVMKWMSEKCGSVLRDLPTSVTEDTVLLHNIDKLQDPELRLEQKETEAFGSEVRAFLDANCLWDVTVLSGKPIEFSRKTSRMLSKWRWSVQWRLSYKRTLADCISYCNEKMNNLLGTQDRLRDL
[1]
  glycan array binding signal (z-score): 0.123
[2]
  glycan array binding signal (z-score): 0.458
[3]
  glycan array binding signal (z-score): -0.37
[4]
  glycan array binding signal (z-score): -0.375
[5]
  glycan array binding signal (z-score): -0.276
[6]
  glycan array binding signal (z-score): 6.64
[7]
  glycan array binding signal (z-score): 0.044
Gal(a1-3)GalNAc
  glycan array binding signal (z-score): 1.94
[8]
  glycan array binding signal (z-score): 8.82
Gal(a1-4)Gal(b1-4)Glc
  glycan array binding signal (z-score): 4.63
[9]
  glycan array binding signal (z-score): 1.23
[10]
  glycan array binding signal (z-score): -0.028
Gal(b1-4)Gal
  glycan array binding signal (z-score): 0.335
[11]
  glycan array binding signal (z-score): -0.444
[12]
  glycan array binding signal (z-score): -0.845
Gal(b1-6)Gal
  glycan array binding signal (z-score): -0.362
Gal3S6S(b1-4)GlcNAc6S
  glycan array binding signal (z-score): 1.61
Gal6S(b1-4)Glc
  glycan array binding signal (z-score): -0.21
[13]
  glycan array binding signal (z-score): 3.08
GalNAc(b1-4)GlcNAc
  glycan array binding signal (z-score): 8.25
GalNAc4S6S(b1-4)GlcNAc
  glycan array binding signal (z-score): 1.39
GalNAc6S(b1-4)GlcNAc
  glycan array binding signal (z-score): -0.134
GlcA(b1-3)Gal
  glycan array binding signal (z-score): -0.785
[14]
  glycan array binding signal (z-score): -0.54
[15]
  glycan array binding signal (z-score): -0.607
[16]
  glycan array binding signal (z-score): -0.394
[17]
  glycan array binding signal (z-score): -0.434
[18]
  glycan array binding signal (z-score): 2.56
[19]
  glycan array binding signal (z-score): 1.12
[20]
  glycan array binding signal (z-score): 1.33
[21]
  glycan array binding signal (z-score): 1.88
[22]
  glycan array binding signal (z-score): -0.336
Kdn(a2-6)Gal(b1-4)GlcNAc
  glycan array binding signal (z-score): -0.164
[23]
  glycan array binding signal (z-score): 0.607
[24]
  glycan array binding signal (z-score): -0.172
Man(a1-6)Man
  glycan array binding signal (z-score): 0.232
[25]
  glycan array binding signal (z-score): -0.438
[26]
  glycan array binding signal (z-score): 2.21
[27]
  glycan array binding signal (z-score): -0.303
[28]
  glycan array binding signal (z-score): -0.407
Neu5Ac(a2-6)Gal
  glycan array binding signal (z-score): 0.474
[29]
  glycan array binding signal (z-score): -0.171
[30]
  glycan array binding signal (z-score): -0.325
[31]
  glycan array binding signal (z-score): -0.543
[32]
  glycan array binding signal (z-score): -0.299
